CSC inhib = cancer stem cell inhibition. cancer stem cell-like cells viability, luminescence. inhibition, % at 7.5 µM. 300,000 tested, 1.1% active; in the data active = inhibition above about 75%; inconclusive = no clear call, values can overlap the other calls; tested in HMLE shEcad cells
Mdm2 MdmX PPI = inhibitors of human Mdm2/MdmX interaction | SaOS-2 split-luciferase Mdm2/MdmX complementation, luminescence | inhibition, % at 8 µM | 330,000 tested, 3% active;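 active = inhibition of at least 50% at 8 µM in the primary screen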
Target sequence (O15151 whole entry, looked up): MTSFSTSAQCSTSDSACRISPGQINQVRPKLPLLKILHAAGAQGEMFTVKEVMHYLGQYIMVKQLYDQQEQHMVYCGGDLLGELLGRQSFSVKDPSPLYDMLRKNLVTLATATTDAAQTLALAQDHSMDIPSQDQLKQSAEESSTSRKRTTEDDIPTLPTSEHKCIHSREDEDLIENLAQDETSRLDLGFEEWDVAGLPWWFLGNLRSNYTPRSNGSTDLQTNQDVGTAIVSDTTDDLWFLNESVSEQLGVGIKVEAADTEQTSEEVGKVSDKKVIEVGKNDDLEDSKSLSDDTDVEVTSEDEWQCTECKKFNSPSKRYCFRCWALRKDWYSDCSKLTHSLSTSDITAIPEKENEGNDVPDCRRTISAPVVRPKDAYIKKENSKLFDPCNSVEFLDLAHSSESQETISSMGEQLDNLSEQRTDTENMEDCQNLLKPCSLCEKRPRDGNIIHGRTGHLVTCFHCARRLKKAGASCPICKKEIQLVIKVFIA
Target sequence (Q00987 whole entry, looked up): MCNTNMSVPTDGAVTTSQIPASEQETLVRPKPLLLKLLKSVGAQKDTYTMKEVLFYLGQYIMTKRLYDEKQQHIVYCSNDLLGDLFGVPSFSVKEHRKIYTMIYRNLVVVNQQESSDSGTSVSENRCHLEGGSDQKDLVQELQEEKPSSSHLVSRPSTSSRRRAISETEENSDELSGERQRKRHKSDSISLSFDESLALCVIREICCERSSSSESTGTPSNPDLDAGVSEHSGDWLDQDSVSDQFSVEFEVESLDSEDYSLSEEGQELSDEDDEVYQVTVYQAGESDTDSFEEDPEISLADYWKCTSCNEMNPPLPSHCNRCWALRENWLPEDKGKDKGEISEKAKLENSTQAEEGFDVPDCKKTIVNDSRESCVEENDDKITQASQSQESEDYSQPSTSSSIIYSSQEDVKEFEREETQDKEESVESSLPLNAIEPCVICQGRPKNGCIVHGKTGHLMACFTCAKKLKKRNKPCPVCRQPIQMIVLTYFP
Bfl-1 A1 inh = inhibitors of the anti-apoptotic protein A1, read as caspase activation; caspase activation, % (no concentration beside the values); MEF A1-2A-BIM cells, Caspase-Glo 3/7 luminescence, 3 h; percent of clofoctol response, vehicle zero; 330,000 tested, 0.066% active;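 active = over half of replicate activation scores above 10%, or exactly half above 10 with the replicate mean above 10; inconclusive = replicate mean below 10 yet half the replicates above 10; inactive = over half of replicates below 10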
aSyn 5UTR inh = 5' untranslated region of α-synuclein, MLPCN primary screen; alpha-synuclein 5'UTR reporter, inhibitor activity; inhibition, % (tested at 7.5 µM); 300,000 tested, 0.82% active; in the data active = inhibition above about 60%; inconclusive = no clear call, values can overlap the other calls;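 also: H4 neuroglioblastoma cells stably carrying SNCA 5'UTR luciferase fusion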
Beta cell apopt = blocks beta cell apoptosis. INS-1E cytokine-induced death, ATP luminescence, 48 h; percent of positive-control rescue, neutral wells zero. protection from apoptosis, % (no concentration beside the values). 300,000 tested, 0.8% active. AID 435005;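 active = Every replicate reaches about 75%, or at least half do and their mean reaches it too, limit read from the data; inconclusive = At least half of replicates reach the limit but their mean does not; inactive = Under half of replicates reach the limit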;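 also: higher means more ATP so stronger rescue from cytokine killing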
Mdm2-MdmX conf = human Mdm2/MdmX binding inhibition, confirmed | shares compounds with Mdm2 MdmX PPI | luminescent assay | inhibition, % at 8 µM | 10,000 tested, 55% active | AID 489028; in the data active = inhibition above about 40%
FLuc counter = full-length luciferase inhibition in Mdm2/MdmX counter-screen | inhibition, % at 8 µM | 6,200 tested, 77% active | SaOS-2 full-length luciferase counterscreen, luminescence | AID 504607 | shares compounds with Mdm2 MdmX PPI;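 active = mean inhibition at 8 µM reaching about 37%, which flags the compound as non-specific, limit read from the data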;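 also: p53-null SaOS-2 cells with luciferase driven by a doxycycline-inducible promoter; compound on cells about two nights before reading with doxycycline added after day one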
Each line names hits and unclear results; the compound was inactive in the other large screens (follow-up assays come after a bar, where shown). Hits are enriched below; roughly 4.1% of the tested compounds scored in any of these assays.

Cc1ccc(NC(=O)CSCC(=O)Nc2nnc(C)s2)cc1	none (no result: Beta cell apopt)
O=C(c1ccc2c(=O)n(Cc3ccc(Cl)cc3)c(=S)[nH]c2c1)N1CCOCC1	none
O=C(NN=Cc1ccc(O)cc1O)c1ccccc1NS(=O)(=O)c1cccs1	Mdm2 MdmX PPI 55 (no result: aSyn 5UTR inh) | Mdm2-MdmX conf inactive | FLuc counter 47
Nc1ccc2c(c1)OC1(CCCC1)O2	Mdm2 MdmX PPI 70 | Mdm2-MdmX conf 80 | FLuc counter 37
Cn1c(=O)c2sc3c(c2n(CC(=O)Nc2ccccc2)c1=O)COC(C)(C)C3	none
Cc1cccc2sc(N(CCCN(C)C)C(=O)c3ccc(S(=O)(=O)N4CCc5ccccc5C4)cc3)nc12	Mdm2 MdmX PPI 64 | Mdm2-MdmX conf inactive
Cc1ccc(-c2cc(-c3ccccc3)nc(Cl)n2)cc1	none
O=C(NCc1ccccn1)c1cc(-c2ccccc2)nc2ccccc12	none
CCC(=O)Nc1cc2nn(-c3ccc(C)cc3)nc2cc1C	Mdm2 MdmX PPI 67, aSyn 5UTR inh 80 | Mdm2-MdmX conf 67 | FLuc counter 146
COc1c(Cl)cc(Cl)cc1/C=N/NC(=O)c1nnn(-c2nonc2N)c1CN1CCC(C)CC1	none
Cc1ccc(/C=C/C(O)=C2/C(=O)N(C)C3(C)CC2c2ccccc2O3)cc1 (stereo not given)	Mdm2 MdmX PPI 83 | Mdm2-MdmX conf 42 | FLuc counter inactive
O=C(CN1C(=O)NC2(CCc3ccccc32)C1=O)NCC(=O)Nc1ccc(F)cc1 (stereo not given)	none (no result: aSyn 5UTR inh)
O=C(NCc1ccccc1Cl)C(=O)NCC1OCCCN1S(=O)(=O)c1cccs1 (stereo not given)	none (no result: Beta cell apopt)
CCOC(=O)c1[nH]cnc1C(=O)N1CCC(C)CC1	none (no result: aSyn 5UTR inh)
Cc1ccc(NC(=O)CSc2nsc(SCC(=O)Nc3ccc(C)cc3C)c2C#N)c(C)c1	Mdm2 MdmX PPI 83.0 | Mdm2-MdmX conf inactive
CCCN1C(=O)C(=O)c2cc(C)ccc21	Mdm2 MdmX PPI 60.4 (no result: CSC inhib, aSyn 5UTR inh) | Mdm2-MdmX conf inactive
O=C(CNC(=O)c1ccc(F)cc1)N/N=C/c1cccnc1	none (no result: CSC inhib)
COc1ccc(/C=C/C(O)=C2/C(=O)N(C)C3(C)CC2c2ccccc2O3)cc1 (stereo not given)	Mdm2 MdmX PPI 73 | Mdm2-MdmX conf inactive
Cc1ccc(NC(=O)[C@H](Cc2ccccc2)NC(=O)[C@@H]2Cc3ccccc3CN2)c(C)c1	none
Cc1ccc(/C=C2\SC(=S)N(CCC(=O)NNC(=O)c3ccccc3O)C2=O)cc1	Mdm2 MdmX PPI 53 (no result: Beta cell apopt) | Mdm2-MdmX conf inactive
O=S(=O)(Nc1cccc2ncccc12)c1cccs1	Mdm2 MdmX PPI 74 | Mdm2-MdmX conf 100 | FLuc counter 52
N#CC1=C(N)N2C(=C(C#N)C1c1ccc(Br)cc1)Nc1ccccc12 (stereo not given)	CSC inhib 114, Mdm2 MdmX PPI 96, Beta cell apopt 109 | Mdm2-MdmX conf 95 | FLuc counter 53
COc1ccc2nc3oc(C(=O)NC4CCN(Cc5ccccc5)CC4)cc3cc2c1	Mdm2 MdmX PPI 98 (no result: aSyn 5UTR inh, Beta cell apopt) | Mdm2-MdmX conf 91 | FLuc counter inactive
FC(F)Sc1ccc(NC(=S)NCC2CCCCC2)cc1	Mdm2 MdmX PPI 65 | Mdm2-MdmX conf inactive
Cc1ccc(OCC(=O)NCc2n[nH]c(=O)c3ccccc23)cc1	none (no result: CSC inhib)
CC1CCN(Cc2c(C(=O)N/N=C/c3cc(Cl)ccc3O)nnn2-c2nonc2N)CC1	Mdm2 MdmX PPI 79, aSyn 5UTR inh 62, Beta cell apopt 88 (no result: CSC inhib) | Mdm2-MdmX conf 84 | FLuc counter inactive
CCN1CCN(Cc2ccc(NC(=O)c3ccc(C)c(NC(=O)c4ccnnc4)c3)cc2C(F)(F)F)CC1	none
O=C(Nc1nc2ccccc2n1CCOc1ccc(Cl)cc1)c1ccco1	Mdm2 MdmX PPI 67.3 | Mdm2-MdmX conf 49.6 | FLuc counter 72.5
O=C(c1ccc(N2C(=O)C3C4CC(C(Br)C4Br)C3C2=O)cc1)N1CCCCC1 (stereo not given)	none (no result: CSC inhib, Bfl-1 A1 inh, Beta cell apopt)
Cc1ccc(NC(=O)c2oc3ccccc3c2COC(C)C)cc1S(=O)(=O)N1CCOCC1	none (no result: aSyn 5UTR inh)

Source: PubChem (several laboratories)
